# According to article PMC7819943, “Rice protein-binding microarrays: a tool to detect cis-acting elements near promoter regions in rice”:
# Whole data set: some 39,000 sequences, median “fluorescence intensity (a.u.)” near 4,300, cut for the highest 2% near 39,000. The full list was thinned out, with the highest values kept by preference.
# Target: T1, OsSMF1 (Oryza sativa, UniProt Q6ZLB0 1-436)
# T1 sequence: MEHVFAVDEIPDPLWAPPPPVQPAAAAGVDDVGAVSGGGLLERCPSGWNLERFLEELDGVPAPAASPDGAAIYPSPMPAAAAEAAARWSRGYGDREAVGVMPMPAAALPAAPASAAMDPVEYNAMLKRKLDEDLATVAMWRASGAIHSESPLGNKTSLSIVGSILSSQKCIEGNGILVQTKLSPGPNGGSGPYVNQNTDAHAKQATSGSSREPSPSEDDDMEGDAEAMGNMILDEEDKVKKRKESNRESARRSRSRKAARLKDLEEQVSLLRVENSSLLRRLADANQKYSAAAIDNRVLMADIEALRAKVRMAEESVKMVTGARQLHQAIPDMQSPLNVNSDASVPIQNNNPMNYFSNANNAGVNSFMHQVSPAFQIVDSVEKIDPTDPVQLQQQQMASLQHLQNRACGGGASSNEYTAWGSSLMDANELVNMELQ
# Assay: protein-binding microarray (RPBM); PBS, 2% BSA, 51.3 ng/ul salmon testes DNA, 50 uM zinc acetate, 200 nM TF, 25 C, 1 h; high values mean tight binding
# Settings: protein: recombinant; tags: N-terminal polyhistidine and DsRed monomer fusion (pET32a); chain copies: 2; label: CyDye5-dUTP incorporated in the synthesized complementary strand; 3' TTTTT single-stranded linker to array surface; dsDNA, one strand shown
# In short: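 Binding signal is defined as the fluorescence intensity of each feature in arbitrary units, read on an Axon 4000B scanner. Transcription factors with N-terminal polyhistidine and DsRed fusions came from E. coli BL21-CodonPlus and were purified on Ni–NTA. They were incubated at 200 nM for 1 h at 25 °C on a custom Agilent array that had been made double-stranded with Cy5-dUTP, with 50 µM zinc acetate present, and the array was washed.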
row,Sequence,binding signal
1,ACAATACTACTATTTTATCATGACGATGACTGGAACTCCACGGAGTCACCTAGTGCAG,4440 fluorescence intensity (a.u.)
2,TTATTAATATATTTAATTTAATGATCCGAGATAACATATCCGGAGTCACCTAGTGCAG,35600 fluorescence intensity (a.u.)
3,GCGCCCCATCCACGCGTCATGCATCCACGTCGGGGCTGCACGGAGTCACCTAGTGCAG,11600 fluorescence intensity (a.u.)
4,CACCATTTTGGGCCGACACATCAAGCAGGCCAACGCGCAGCGGAGTCACCTAGTGCAG,3300 fluorescence intensity (a.u.)
5,TTTGCATACGTGCATGCTTGATGACGTCATGCTGACGTGGCGGAGTCACCTAGTGCAG,63100 fluorescence intensity (a.u.)
6,CATCGAGAGGCTCCCGAGCATGGCCGAGATCGCCGAGGAGCGGAGTCACCTAGTGCAG,3500 fluorescence intensity (a.u.)
7,AAAGTCCGCTCGTGTTATTGGTAATTGAACTACTAAGCTACGGAGTCACCTAGTGCAG,41300 fluorescence intensity (a.u.)
8,GTCCCCTGTTGCACTTAGATATTTAACTTTGTTAAGGATTCGGAGTCACCTAGTGCAG,4820 fluorescence intensity (a.u.)
9,GTCAGGTGGCGGCGGCGGCGGTGGTGGCGGTGGAGGTGGACGGAGTCACCTAGTGCAG,5570 fluorescence intensity (a.u.)
10,GCTCCTCCCGTGCCGCCGCCGTCTCGCGCCAGTGCGTCTCCGGAGTCACCTAGTGCAG,3330 fluorescence intensity (a.u.)
11,CAAACAAGCCACGTAGATGCCACGTCATCCAAAACCGCCTCGGAGTCACCTAGTGCAG,29600 fluorescence intensity (a.u.)
12,TGCAGGGGCGCAGCACGGGAGGGTGCTTGACGCATACAAGCGGAGTCACCTAGTGCAG,4030 fluorescence intensity (a.u.)
13,CGGTGATCCCATACTTGGCACGTACACGTGCCCTCTTGATCGGAGTCACCTAGTGCAG,6030 fluorescence intensity (a.u.)
14,TGTTCCACTGTTGTGTGTGTGGCATTCTTGTACTGCATTTCGGAGTCACCTAGTGCAG,3360 fluorescence intensity (a.u.)
15,CCTTGCCGCCGGCCAATTTATTGACTCACCGAGAAGTTTGCGGAGTCACCTAGTGCAG,5600 fluorescence intensity (a.u.)
16,AAACATCATATCAAATCTTTGGACATAGGTATAGAATATTCGGAGTCACCTAGTGCAG,8890 fluorescence intensity (a.u.)
17,TCTAGACAATCAAGCCGCTAGAAGTTTCATAGAGTGGTAGCGGAGTCACCTAGTGCAG,7160 fluorescence intensity (a.u.)
18,GGGCGCACCTACAGCACCAAGTGTAACCAGAGCTTACACACGGAGTCACCTAGTGCAG,3420 fluorescence intensity (a.u.)
19,TTGTTCCTTGCTAATATATTGACGTGTAATTCTTTTATGCCGGAGTCACCTAGTGCAG,9690 fluorescence intensity (a.u.)
20,CGTGCCGACGCGTGCCTCGCCAACGTGTCGCAACGCCTCACGGAGTCACCTAGTGCAG,8980 fluorescence intensity (a.u.)
21,GGTTGAGTGACGCGCTATTTCTGGTATTGCGTATGAAGGGCGGAGTCACCTAGTGCAG,3520 fluorescence intensity (a.u.)
22,GCCTAACCCTAACCCTAGCCGCCACCGCTCAACCGCCTCCCGGAGTCACCTAGTGCAG,65100 fluorescence intensity (a.u.)
23,TGTAAACATCCCATACTGGCTCTTACGCAAAACTTTCACCCGGAGTCACCTAGTGCAG,54100 fluorescence intensity (a.u.)

row,Sequence,binding signal
1,ATGCACACACATACAACGAAAACCAGAGATCAACAGGTGCCGGAGTCACCTAGTGCAG,45100 fluorescence intensity (a.u.)
2,GGGTTCGATTCCCCGCACCTCCAATATAAAACGTTTTCTTCGGAGTCACCTAGTGCAG,3420 fluorescence intensity (a.u.)
3,CTTCACCGGCGGCGAGGAGCACGTCACCGGCGGCGAGCACCGGAGTCACCTAGTGCAG,4120 fluorescence intensity (a.u.)
4,TGCTGTCGATGTGCTTATCTTTCGATTTATTCCTCTCATCCGGAGTCACCTAGTGCAG,3200 fluorescence intensity (a.u.)
5,GACCCCGGTTTTGTCCCACGTGGCGGCTGACTCAGCGTGGCGGAGTCACCTAGTGCAG,22500 fluorescence intensity (a.u.)
6,ACCCACGCACTCACTGACGATGCAATGCGGCCATATGCTACGGAGTCACCTAGTGCAG,3240 fluorescence intensity (a.u.)
7,ATTTCAATGTCAAGATGAGAAGGGAATTTAAGAGCCTGCACGGAGTCACCTAGTGCAG,22800 fluorescence intensity (a.u.)
8,GCTCGCCGGCCTCACCCTCAATACATGGTGATTCATCCGGCGGAGTCACCTAGTGCAG,3660 fluorescence intensity (a.u.)
9,AGGAGGGGTGGAGCTGGAGCTGGAGCTGTGCCAAACAGGCCGGAGTCACCTAGTGCAG,3190 fluorescence intensity (a.u.)
10,TGACATAGAGAGTGATCACAAGCGAAATATTTATTCGGAACGGAGTCACCTAGTGCAG,48300 fluorescence intensity (a.u.)
11,ACTATTTCTCCAGATAGTAGTAGTAACTCTTACGTCATGGCGGAGTCACCTAGTGCAG,4910 fluorescence intensity (a.u.)
12,ACCGGGTCGCGCGCGTCGTTGAAACGTCACACCTAGCTAACGGAGTCACCTAGTGCAG,4280 fluorescence intensity (a.u.)
13,GTGTGATTATCTTCTCCATACCATCTCGTGCTACATGCGCCGGAGTCACCTAGTGCAG,40000 fluorescence intensity (a.u.)
14,CCCACCATTGCCGCCGTGTCCGGCAACCTAACGAACCTCGCGGAGTCACCTAGTGCAG,4100 fluorescence intensity (a.u.)
15,GAAACCCGGCCACATCACTCCTTCCCTATGCTCCAGTGAGCGGAGTCACCTAGTGCAG,8040 fluorescence intensity (a.u.)
16,GTTGAGGTCTCGCGCTCCCGTCCTCGTCTCGTCCTCTCCCCGGAGTCACCTAGTGCAG,21500 fluorescence intensity (a.u.)
17,GGTTGATTATTCCGTCGGCGTCAGCCATCAGGTGCATCACCGGAGTCACCTAGTGCAG,3270 fluorescence intensity (a.u.)
18,AGAAGACAACAGTGAGGAACTGAGGACACGTGTACTTGGACGGAGTCACCTAGTGCAG,12600 fluorescence intensity (a.u.)
19,TAAATTTTAATTTTCTGATTGGTATGCCACGTTAGTGAAACGGAGTCACCTAGTGCAG,3420 fluorescence intensity (a.u.)
20,CTTCAGTCCTCGGCCCATTCTCCCTTCCTTTCAGCTGGCTCGGAGTCACCTAGTGCAG,45600 fluorescence intensity (a.u.)
21,AATTAATCCATTATTAACAAATGTTTACTGTAGCATCACACGGAGTCACCTAGTGCAG,51600 fluorescence intensity (a.u.)
22,CCTTCCACATATGCTCATTCGAAAGTAACAAATTCACTCGCGGAGTCACCTAGTGCAG,3190 fluorescence intensity (a.u.)
